Drawing on PubChem BioAssay (NCATS), this text covers Potency and activity, negative = inhibition for 40 molecules.

Inconclusive results are not listed. A call without a number means that no potency is given here. Unmarked numbers belong to inactive results. Activity calls are given as the source filed them. The call rests on the fitted dose curve; in most records, active means well fitted inhibition curve with a large enough effect; inconclusive means small, poorly fitted or top-dose-only effect; inactive means flat fitted curve, though single readings scatter.
Potency means the concentration at half of the fitted maximal effect.

Sequence of Glutathione peroxidase 1 (Homo sapiens) (P07203 whole entry, looked up): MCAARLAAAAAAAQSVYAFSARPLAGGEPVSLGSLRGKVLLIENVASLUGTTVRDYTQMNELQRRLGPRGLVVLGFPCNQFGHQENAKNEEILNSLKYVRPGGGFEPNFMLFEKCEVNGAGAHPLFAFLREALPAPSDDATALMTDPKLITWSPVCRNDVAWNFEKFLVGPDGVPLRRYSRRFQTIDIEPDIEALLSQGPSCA

For the assay, the target named is Glutathione peroxidase 1 (Homo sapiens) (UniProt P07203). Description: Primary qHTS Assay for Inhibitors of Recombinant Selenoprotein Glutathione Peroxidase 1 (GPX1) (AID 1845191). Further: nearly all actives have a fitted effect of over 65% in size. Particulars: recombinant GPX1, GR-coupled NADPH fluorescence, 15 min; series mostly up to 48.8 µM. The procedure, abridged:
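GR-coupled assay: compounds preincubated 30 min at room temperature with GPX1, then reaction started with CHP; final 10 nM GPX1, 1 mM GSH, 0.5 mM CHP, 0.5 mM NADPH, 100 nM GR, 0.01% BSA, pH 7.5 Tris buffer. NADPH fluorescence (340/450 nm) read at 0 and 15 min.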
As to `CN[C@@H]1[C@@H](O[C@H]2O[C@H](CO)[C@@H](N)[C@H](O)[C@H]2O)O[C@H]2C[C@@H](N)[C@H](O[C@H]3[C@H](O)[C@@H](O)[C@H](N)C[C@@H]3N)O[C@@H]2[C@@H]1O`, the Potency entry is “inactive”. For the molecule `Oc1c(Br)cc(Br)cc1CNC1CCC(O)CC1` (stereo not given), the Potency entry was “inactive”. As for `CCC1OC(=O)C(C)C(OC2CC(C)(OC)C(O)C(C)O2)C(C)C(OC2OC(C)CC(N(C)C)C2O)C(C)(O)CC(C)C2NC(COCCOC)OC(C2C)C1(C)O` (stereo not given), the Potency result is “inactive”. Take `COc1ccc(-c2nn3c(-c4ccco4)nnc3s2)cc1OC`: the Potency result is “inactive”.

On to `O=C1Cc2ccccc2N1`, for which the Potency entry was “inactive”. With `C=C1/C(=C/C=C2\CCC[C@]3(C)[C@@H]([C@H](C)CCCC(C)(C)O)CC[C@@H]23)C[C@@H](O)[C@@H](OCCCO)[C@@H]1O`, the Potency result was “inactive”.

Take `Cn1cc(C2=C(c3cn(CCCN)c4ccccc34)C(=O)NC2=O)c2ccccc21`: the Potency entry was “inactive”. With `O=S(=O)(Nc1cccc(-c2ccc(N3CCOCC3)nn2)c1)c1cc(C(F)(F)F)ccc1Cl`, the Potency entry was “inactive”. As for `C[C@](C#N)(COc1cc(C#N)ccc1C(F)(F)F)NC(=O)c1ccc(SC(F)(F)F)cc1`, the Potency entry was “inactive”. On to `CC1CC2C3CCC4=CC(=O)C=CC4(C)C3(F)C(O)CC2(C)C1(O)C(=O)COC(=O)c1cccc(S(=O)(=O)O)c1` (stereo not given), for which the Potency entry was “inactive”. In the case of `Cn1c(=O)cc(N2CCC[C@@H](N)C2)n(Cc2cc(F)ccc2C#N)c1=O`, the Potency result is “inactive”. Same read-out and setting: next, `O=C(O)c1ccc2nc(-c3cc(Cl)cc(Cl)c3)oc2c1`: “inactive”; `CC(C)Oc1ccc(-c2c[nH]cc2CN(C)CCN)cc1`: “inactive”; `N#Cc1ncccn1`: “inactive”. As for `CCCCCCCCN=C(N)NC(N)=NCc1ccc(Cl)c(Cl)c1`, the Potency result is “inactive”. Take `CCn1cc(-c2cccc(C(F)(F)F)c2)c2sc(C(N)=NC3CCS(=O)(=O)CC3)cc2c1=O`: the Potency was 20.2 µM (active). With `CCC1OC(=O)[C@H](C)C(=O)[C@H](C)[C@@H](OC2O[C@H](C)C[C@H](N(C)C)[C@H]2O)[C@](C)(OC)C[C@@H](C)C(=O)[C@@H](C)[C@@H]2N(CCCCn3cnc(-c4cccnc4)c3)C(=O)O[C@]12C` (stereo not given in full), the Potency result was “inactive”.

With `C1CCC[C@H]2CCCN3CC[C@H](CCCCCC[C@@H]4CCCN5CC[C@H](CC1)O[C@H]45)O[C@H]23`, the activity, negative = inhibition was 1.08% [at 0.127 µM].

Regarding `Cc1cncc(CN2CCC(=C3c4ccc(Cl)cc4CCc4cccnc43)CC2)c1`, the Potency result was “inactive”. The same measure, in the same setting: for `COC(=S)NCCn1c([N+](=O)[O-])cnc1C` the value was “inactive”; for `[Mn].[O]=[Mn][OH].[O]=[Mn][OH]`, “inactive”. Take `N=c1sc2c(n1CC(=O)c1ccc([N+](=O)[O-])cc1)CCCC2`: the Potency result was “inactive”. With `CC(c1ccc(-c2ccc(CC(=O)O)cn2)cc1)N1CCCCC1` (stereo not given), the Potency entry was “inactive”. On to `CCOC(=O)[C@H](C)C[C@@H](Cc1ccc(-c2ccccc2)cc1)NC(=O)CCC(=O)O`, for which the Potency result is “inactive”. As for `COC(=O)N(C)Cc1cccc(N2CCN(C(c3ccccc3)c3ccccc3)CC2)c1`, the Potency entry is “inactive”.

With `CC(C)CCC[C@@H](C)[C@H]1CC[C@H]2[C@@H]3CC[C@H]4C[C@@H](O)CC[C@]4(C)[C@@H]3CC[C@]12C`, the Potency entry was “inactive”. Regarding `CN(Cc1ccccc1)C(=O)[C@H](NC(=O)c1cc2cc(NC(=O)c3ccccc3-c3ccc(C(F)(F)F)cc3)ccc2n1C)c1ccccc1`, the Potency entry is “inactive”. In the case of `Cc1nc2c(C#N)c[nH]n2c(=O)c1C(C)C`, the Potency entry was “inactive”. On to `CC(C)CCC[C@@H](C)[C@H]1CC[C@H]2[C@@H]3CC=C4C[C@@H](O)CC[C@]4(C)[C@@H]3CC[C@]12C`, for which the Potency entry is “inactive”. Take `C=CC[N@@+]12CC[C@]34c5ccccc5N5/C=C6\C7N(/C=C(\C53)[C@@H](C[C@@H]41)/C(=C/CO)C2)c1ccccc1[C@@]71CC[N@@+]2(CC=C)C/C(=C\CO)[C@@H]6C[C@@H]12` (stereo not given in full): the Potency result was “inactive”.

`O=C(CCc1cc(=O)[nH]o1)N[C@H](C1CCNCC1)C1CC(O)C1` (stereo not given in full): the Potency result was “inactive”. Consider `CN1C(=O)[C@]23C[C@H]4C(C)(C)[C@]5(CNc6c5ccc5c6OC=CC(C)(C)O5)C[C@@]41CN2CC[C@@]3(C)O`, for which the Potency entry is “inactive”. As to `C=C1C/C(=C\C=C2/CCC[C@]3(C)[C@@H]([C@H](C)/C=C/C(C)C(C)C)CC[C@@H]23)[C@@H](O)C[C@@H]1O` (stereo not given in full), the Potency entry is “inactive”.

`Cc1ccc2nc(-c3ccc(Cl)c(NC(=O)c4ccc5c(c4)OCCO5)c3)oc2c1`: the Potency entry is “inactive”.

On to `CN[C@@H]1[C@@H](O)[C@@H](O[C@@H]2[C@@H](O)[C@H](OC3O[C@H](CN)[C@@H](O)[C@H](O)[C@H]3O)[C@@H](N)C[C@H]2NC(=O)[C@@H](O)CN)OC[C@]1(C)O` (stereo not given in full), for which the Potency entry was “inactive”. Consider `C=CS(=O)(=O)N1CCCN(c2cc(NCCC(=O)O)nc(-c3ccccn3)n2)CC1`, for which the Potency entry is “inactive”. Turning to `CCCCCCCCn1cc(CC(N)=O)c2cc(-c3cccc(C)c3)ccc21`, the Potency entry was “inactive”. For the molecule `O=C(O)[C@H]1OC(O)[C@H](O)[C@@H](O)[C@@H]1O` (stereo not given in full), the Potency result is “inactive”. Still for that read-out and setting: next, `COc1cc2oc(-c3ccccc3)cc(=O)c2c(OC)c1OC`: “inactive”; `CC(C)c1c(-c2cnn(C(C)(C)C)c2)nc2c(C#N)c[nH]n2c1=O`: “inactive”.
